Assay outcomes: PubChem, Broad Institute
DUX4 txn inh: blocks DUX4-driven transcriptional activation; 293T-iDUX4 ZSCAN4-Gaussia luciferase reporter, 24 h; stronger effect = lower value; activity change, negative = inhibition, % (concentration not given with the values); actives 0.8% (n = 37,000); AID 1224904;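 active means mean inhibition of at least 10% in the main channel, exceeding the control channel by a set limit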;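 further: 0% = median of neutral control wells and -100% = median of positive control wells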
An asterisk follows results filed as active; ! = not active in a repeat. This is one part of a sample in which hits are shown more often than they occur.

SMILES	DUX4 txn inh
CCCNC(=O)C[C@H]1CC[C@@H]2[C@H](COc3ccc(NC(=O)Nc4ccccc4F)cc3C(=O)N2C)O1	-2
COc1cccc(S(=O)(=O)N2CCCCN3[C@@H](CO)[C@H](c4ccc(-c5cccnc5)cc4)[C@@H]3C2)c1	-4
C[C@H]1CN([C@@H](C)CO)C(=O)c2c(c3ccccc3n2C)-c2ccccc2CO[C@@H]1CN(C)Cc1ccccc1C(F)(F)F	-30*
COCC(=O)N[C@@H]1C=C[C@H](CC(=O)N2CCCCC2)O[C@H]1CO	-7
N#C[C@@H]1[C@H](c2ccc(C3=CCCCC3)cc2)[C@@H](CO)N1S(=O)(=O)c1ccccc1	-2
CC(=O)N1CC(=O)N2[C@H](CO)[C@@H](c3ccc(C#Cc4cccnc4)cc3)[C@H]2C1	0
C/C=C/c1ccc([C@@H]2[C@@H](CO)N3CCCCN(S(=O)(=O)c4cccc(C)c4)C[C@H]23)cc1	-17*
CCCNC(=O)N1[C@H](CO)[C@H](c2ccc(C#CCN(C)C)cc2)[C@@H]1C#N	6
O=C(C[C@H]1C[C@H]2c3cc(NC(=O)C4CCOCC4)ccc3O[C@H]2[C@@H](CO)O1)NCc1ccc2c(c1)OCO2	2
N#Cc1cccc(-c2ccc3c(c2)[C@@H]2[C@@H](CCN2Cc2cncnc2)[C@@H](CO)N3)c1	-5
C[C@@H]1CN([C@H](C)CO)C(=O)CCCn2nncc2CO[C@H]1CN(C)Cc1ccc(C(=O)Nc2ccccc2N)cc1	-22*
O=C(c1ccc(F)cc1)N1CC[C@@H]2[C@@H](CO)Nc3ccc(C#Cc4ccc(F)cc4)cc3[C@@H]21	-52*
CC(=O)N1C[C@@H]2N[C@H](C1)C2c1ccc(-c2ccccc2)cc1 (some centres undefined)	1
CN(C)CC(=O)N[C@@H]1CC[C@@H](CC(=O)O)O[C@@H]1CO	-1
N#Cc1ccc(-c2ccc([C@@H]3[C@H](CO)N4C(=O)CN(C(=O)Cc5ccccc5)C[C@@H]34)cc2)cc1	-2
O=S(=O)(c1ccc(F)cc1)N1[C@@H]2CNC[C@H]1C2c1ccc(-c2cccnc2)cc1 (some centres undefined)	5
COC(=O)C[C@@H]1CC[C@@H]2[C@H](COc3ccc(NC(=O)c4cccc(Cl)c4)cc3C(=O)N2C)O1	5
c1cncc(-c2ccc(C3[C@@H]4CN(Cc5ccc6c(c5)OCO6)C[C@H]3N4)cc2)c1 (some centres undefined)	-34*!
C[C@H](CO)N1C[C@H](C)[C@@H](CN(C)Cc2cccc(C(=O)O)c2)OCc2ccccc2-c2c(n(C)c3ccccc23)C1=O	-1
C[C@H](CO)N1C[C@H](C)[C@@H](CN(C)Cc2ccc(C(=O)Nc3ccccc3N)cc2)OCc2cnnn2CCCC1=O	-20*
COc1ccccc1C#Cc1ccc2c(c1)[C@@H]1[C@@H](CCN1C(=O)c1ccncc1)[C@@H](CO)N2	-9
O=C(C[C@H]1C[C@H]2c3cc(NC(=O)C4CCC4)ccc3O[C@H]2[C@@H](CO)O1)NCc1ccccn1	5
CC(C)CC#Cc1ccc([C@@H]2[C@H](CO)N3CCCCN(S(=O)(=O)c4ccc(F)cc4)C[C@@H]23)cc1	1
O=C(Nc1ccc(F)cc1)N1C[C@H]2[C@@H](c3ccccc31)[C@@H](CO)N2C(=O)Cc1cccnc1	8
CCS(=O)(=O)N1CC2(CN(Cc3cccnc3)[C@@H](CO)c3c2c2ccc(OC)cc2n3C)C1	13
SMILES	DUX4 txn inh
C[C@H]1CN([C@@H](C)CO)C(=O)CCCn2nncc2CO[C@@H]1CN(C)Cc1ccc(C(=O)O)cc1	0
O=S(=O)(Cc1ccccc1)N1CCCCN2[C@@H](CO)[C@@H](c3ccc(-c4cccnc4)cc3)[C@@H]2C1	-8
C[C@H](CO)N1C[C@H](C)[C@@H](CN(C)S(=O)(=O)c2ccc(Cl)cc2)OCCCC[C@H](C)Oc2ccc(NC(=O)Nc3ccc(C(F)(F)F)cc3)cc2C1=O	-4
C[C@H](CO)N1C[C@H](C)[C@@H](CN(C)C(=O)c2cc(Cl)cc(Cl)c2)OCc2ccccc2-c2c(n(C)c3ccccc23)C1=O	13
O=S(=O)(c1ccc(F)cc1)N1CCCCN2[C@@H](CO)[C@@H](c3ccc(C4=CCCCC4)cc3)[C@@H]2C1	-4
Cn1cnc(CCNC(=O)C[C@@H]2CC[C@H]3[C@@H](COC[C@H](O)CN3C(=O)C3CCCC3)O2)c1	3
C/C=C/c1ccc([C@@H]2[C@@H](CO)N3CCCCN(C(=O)Nc4cc(F)ccc4F)C[C@@H]23)cc1	-13*
CCCC#Cc1ccc([C@H]2[C@H]3CN(Cc4ccncc4)CCCCN3[C@H]2CO)cc1	-9
COc1ccccc1CN(C)C[C@H]1OCc2ccccc2-c2c(n(C)c3ccccc23)C(=O)N([C@@H](C)CO)C[C@H]1C	1
C[C@@H]1CN([C@H](C)CO)C(=O)c2ccccc2-c2ccccc2CO[C@@H]1CN(C)Cc1ccc(C(F)(F)F)cc1	-25*
CC(C)N(C[C@@H]1N[C@H](CO)[C@@H]1c1ccccc1)C(=O)c1ccccc1	-1
COc1ccc(C#Cc2ccc([C@@H]3[C@H](CO)N4CCCCN(C)C[C@@H]34)cc2)cc1	-24*
O=C(C[C@@H]1CC[C@@H]2[C@H](COC[C@H](O)CN2C(=O)c2cccnc2)O1)Nc1ccc(-c2ccccc2)cc1	13
CCS(=O)(=O)N1CC(=O)N2[C@H](CO)[C@@H](c3ccc(-c4cccc(F)c4)cc3)[C@@H]2C1	-3
Cc1ccccc1-c1cnc2c(c1)C(=O)N([C@@H](C)CO)C[C@@H](C)[C@H](CN(C)C(=O)c1ccncc1)O2	9
COc1ccccc1-c1ccc(C2[C@@H]3CN(Cc4nccs4)C[C@H]2N3)cc1 (some centres undefined)	-43*
C[C@H](CO)N1C[C@H](C)[C@@H](CN(C)Cc2ccc(C(F)(F)F)cc2)OCc2cnnn2CCCC1=O	6
CC(C)OC(=O)N(C)C[C@H]1OCc2cnnn2CCCC(=O)N([C@H](C)CO)C[C@@H]1C	6
Cc1ccccc1-c1ccc([C@H]2[C@H](CO)N3CCCCN(S(C)(=O)=O)C[C@@H]23)cc1	17
C[C@@H]1CN([C@H](C)CO)C(=O)c2ccccc2-c2ccccc2CO[C@@H]1CN(C)Cc1ccc(C(=O)O)cc1	3
COc1cccc(CN2CCCCN3[C@H](CO)[C@H](c4ccc(-c5cccc(C#N)c5)cc4)[C@@H]3C2)c1	-3
Cc1ccccc1S(=O)(=O)N1CCCCN2[C@@H](CO)[C@H](c3ccc(-c4cccc(F)c4)cc3)[C@@H]2C1	-47*
COc1ccc2c3c([nH]c2c1)[C@@H](CO)N(C)CC31CN(C(=O)c2ccccc2F)C1	-8
CC(C)CC#Cc1ccc([C@@H]2[C@H](CO)N3CCCCN(S(=O)(=O)Cc4ccccc4)C[C@@H]23)cc1	2
O=S(=O)(c1ccccc1)N1CCCCN2[C@@H](CO)[C@@H](c3ccc(C#CC4CCCC4)cc3)[C@@H]2C1	13
O=C1N[C@@H](Cc2ccccc2)COCc2cn(nn2)CC[C@H]1Cc1cccc(Cl)c1	-1
Cc1ccccc1-c1ccc([C@@H]2[C@@H](CO)N3CCCCN(S(C)(=O)=O)C[C@H]23)cc1	3
C[C@H](CO)N1C[C@H](C)[C@@H](CN(C)Cc2ccc(C(=O)O)cc2)OCc2cnnn2CCCC1=O	7
O=C(Cc1ccccc1)N1CC[C@@H]2[C@H](CO)Nc3ccc(C#Cc4cccc(F)c4)cc3[C@@H]21	-19*
